Screens as filed in PubChem BioAssay.
NadD inh: inhibitors of Staphylococcus aureus NadD | purified NadD enzyme, colorimetric absorbance read-out | inhibition, % at 20 µM | 0.78% of 360,000 active; in the data active = inhibition above about 26%
GRIN3A LBD mod: modulates the human NR3A ligand-binding domain | NR3A LBD differential scanning fluorimetry, Tm shift; 0% = protein alone, 100% = glycine-bound protein | 2.5% of 340,000 active | Tm shift relative to glycine control, % at 25 µM | AID 1259313;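 active = melting temperature shift of at least 10% of the positive control shift, at one fixed dose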
SMARCA2 act: SMARCA2 function activation, primary screen; activation, % at 9.1 µM; 1% of 370,000 active; MG213 cells, MMTV-luciferase reporter, dexamethasone, overnight; in the data active = activation above about 7.8%
esBAF inh: blocks esBAF chromatin remodeling in mouse ES cells. 2% of 350,000 active. AID 602393. reporter increase, % at 12.5 µM. Bmi1-luciferase knock-in reporter, 24 h; 100% = twice the neutral-well signal; in the data active = activation above about 40%; inconclusive = no clear call, values can overlap the other calls;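 note: a rise in the Bmi1 reporter signal indicates esBAF inhibition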
Vif imaging: inhibitors of HIV Vif; inhibition, % at 7.49 µM; 0.35% of 340,000 active; HEK293T cells, Vif self-association by quenched fluorescence, imaging, 24 h; in the data active = inhibition above about 50%, passing the limit was not always enough; inconclusive = no clear call, values can overlap the other calls; inactive = below about 31%
SKN-1 inh: blocks SKN-1 activity in C. elegans; C. elegans VP596 Pgst-4::GFP/RFP ratio, acrylamide-induced, 24 h; inhibition, % at 21.8 µM; 0.49% of 360,000 active;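 active = interference check ratio from 0.5 to 1.5 plus GFP to RFP signal ratio inhibition reaching or exceeding a fixed threshold, cut at about 30% in these data, passing the limit was not always enough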
A number is an active result; – = inactive; ? = inconclusive; · = no result shown; ! = a repeat was not active. In the library only some 5.2% were active in any assay of this set; here they are far more common.

SMILES	NadD inh	GRIN3A LBD mod	SMARCA2 act	esBAF inh	Vif imaging	SKN-1 inh
Cc1ccc(NC(=O)Nc2ccc3c(c2)C(=O)N(C)[C@@H]2CC[C@@H](CC(=O)NCC(F)(F)F)O[C@H]2CO3)cc1	·	·	·	–	·	·
O=C(C1CCCCC1)N1C[C@@H]2[C@H](c3ccccc31)[C@H](CO)N2C(=O)c1ccccc1	·	·	·	–	·	·
C[C@H]1CN([C@@H](C)CO)C(=O)c2cccc(NC(=O)Nc3ccccc3)c2O[C@@H]1CN(C)S(=O)(=O)c1cn(C)cn1	·	·	·	–	·	·
CC(C)=CCc1c2c(c(O)c3c(=O)c4c(oc13)-c1cc(O)c(O)cc1OC4C=C(C)C)C=CC(C)(C)O2 (stereo not given)	·	22	·	·	·	·
C#CCOCCOCCOCCNc1nc(N2CCN(C(=O)CCCCCCCCCCNC(=O)[C@H](CCCCN)n3cc(CCCC(=O)O)nn3)CC2)nc(N2CCN(C(=O)CCCCCCCCCCNC(=O)[C@H](CCCN=C(N)N)n3cc(C[C@@H](C)CC)nn3)CC2)n1	–	23.2	·	–	–	–
COc1ccc(Cc2nc3ccc(C(=O)N4CCOCC4)cc3o2)cc1	–	–	–	78	–	–
Cc1ccc(NC(=O)c2ccc(F)cc2)cc1S(=O)(=O)N1CCCCCC1	–	–	–	–	–	–
CO[C@H]1CN(C)C(=O)c2ccc(NC(C)=O)cc2OC[C@H](C)N(C(=O)c2ccncc2)C[C@H]1C	·	·	·	–	·	·
CN1C(=O)c2cccc3c(S(=O)(=O)NCCc4ccccc4)ccc1c23	–	16	–	–	–	–
CC(C)NC(=O)N[C@H]1C=C[C@H](CC(=O)O)O[C@@H]1CO	·	·	·	–	·	·
O=C(Nc1ccc(Cl)cc1)c1ccc(-n2cccn2)c([N+](=O)[O-])c1	–	23.3	–	–	–	–
CS(=O)(=O)N1[C@H](C#N)[C@@H](c2ccc(C#Cc3cccc(F)c3)cc2)[C@H]1CO	·	·	·	–	·	·
O=C(Nc1ccc(Oc2cccnc2)cc1)C1CCCCN1Cc1ccc(CO)o1 (stereo not given)	–	10	–	–	–	–
Clc1ccc(-c2cc(CSc3cccc(Cl)c3)on2)cc1	–	–	–	–	–	60
Cc1ccc(NC(=O)Nc2cccc(F)c2)nc1	–	21	–	53	–	–
COc1cccc(S(=O)(=O)Nc2ccc3c(c2)[C@@H]2C[C@H](CC(=O)N[C@@H](C)c4ccccc4)O[C@@H](CO)[C@@H]2O3)c1	·	·	·	–	·	·
O=C(Nc1ccccc1)C1CC(=O)N(C2CCCCC2)C1 (stereo not given)	–	–	–	–	–	42
COc1cc2cc(C(=O)Nc3ccc4c(c3)OCCO4)[nH]c2cc1OC	–	11	–	–	–	–
CC(Cc1ccccc1)N/C=C1/CC(=O)NC1=O (stereo not given)	–	14	–	–	–	–
CSc1nc2c(cnn2-c2ccccc2)c(=O)n1N	–	–	–	48	–	–
C[C@H]1CN([C@@H](C)CO)C(=O)c2cc(-c3ccc(F)cc3)cnc2O[C@@H]1CN(C)C(=O)Nc1ccc(F)cc1	·	·	·	–	·	·
COc1ccccc1CNC(=O)C[C@@H]1CC[C@H]2[C@@H](COC[C@@H](O)CN2Cc2ccc3c(c2)OCO3)O1	·	·	·	–	·	·
Cc1ccc(-c2nn(-c3ccccc3)cc2C(N)=O)o1	–	–	–	·	–	–
C[C@@H]1CN([C@H](C)CO)C(=O)c2cc(NC(=O)Cc3ccccc3)ccc2O[C@@H](C)CCCCO[C@H]1CN(C)C	·	·	·	–	·	·
CCCCSc1nnc(CSc2nc3nc(C)cc(C)n3n2)o1	–	12	–	–	–	–
SMILES	NadD inh	GRIN3A LBD mod	SMARCA2 act	esBAF inh	Vif imaging	SKN-1 inh
CSc1ccccc1N=Cc1nc(-c2ccccc2)oc1O	–	–	–	52.2	–	–
CC(C)C[C@H]1CN([C@@H](CC(C)C)CN2CCCC2CN2C(=S)NC[C@@H]2Cc2ccc(O)cc2)C(=S)N1CC1CCCCC1 (stereo not given in full)	–	13.2	–	–	·	–
CO[C@@H]1CN(C)C(=O)c2cc(NC(=O)c3cnccn3)ccc2OC[C@H](C)N(C(C)=O)C[C@H]1C	·	·	·	–	·	·
CNC[C@@H]1OCCCC[C@H](C)Oc2ccc(NC(=O)Nc3c(C)noc3C)cc2C(=O)N([C@H](C)CO)C[C@H]1C	·	·	·	–	·	·
Cc1noc(C)c1NC(=O)Nc1ccc2c(c1)CC(=O)N([C@@H](C)CO)C[C@H](C)[C@@H](CN(C)S(=O)(=O)c1c(C)noc1C)O2	·	·	·	–	·	·
CN1c2ccc(-c3ccccc3)cc2[C@H]2[C@H](CCN2C(=O)CN2CCOCC2)[C@H]1CO	·	·	·	–	·	·
Cc1cccc(NC(=O)Nc2cccc(C#N)c2)n1	–	–	–	50	–	–
CCCNC(=O)Nc1ccc2c(c1)C(=O)N(C)[C@H]1CC[C@H](CC(=O)Nc3cccc(C)c3)O[C@@H]1CO2	·	·	·	–	·	·
Cc1ccccc1CN(C)C[C@H]1OCc2cn(nn2)CCCC(=O)N([C@H](C)CO)C[C@H]1C	·	·	·	–	·	·
CC(=O)c1cc(Cl)ccc1OCC(=O)NC1CCCC1	–	·	–	52.0	–	–
Cc1ccc(/C(=N/Nc2nc3ccccc3s2)C2=C(O)c3ccccc3C2=O)cc1	34.0	19.4	–	·	–	–
CCOC(=O)c1ccc(-c2ccc(/C=N/NC(=O)Cc3nnc(N)s3)o2)cc1	–	–	–	·	–	–
COC(=O)N(C)c1nc2ccccc2s1	–	–	–	–	–	–
Nc1c(Cl)ncnc1N/N=C/c1cccc(O)c1	–	24.4	–	–	–	–
C[C@H](CO)N1C[C@H](C)[C@@H](CN(C)C(=O)Nc2ccc(F)cc2)Oc2ccc(NC(=O)c3ccncc3)cc2C1=O	·	·	·	–	·	·
COCC(=O)Nc1ccc2c(c1)C(=O)N(C)[C@H]1CC[C@H](CC(=O)NCc3ccccc3)O[C@H]1CO2	·	·	·	–	·	·
CCC(=O)c1ccc(OCc2ccccc2)c(OC)c1	–	11	–	95	·	–
CC(Sc1nc2ccccc2s1)C(=O)NCc1ccc2c(c1)OCO2 (stereo not given)	–	–	–	51.5	–	–
Cc1ccc(-c2ccc([C@H]3[C@H]4C=CC[C@@H](C)[C@@H]4C(=O)N3Cc3ccccc3)c(F)c2)cc1	–	12.9	–	–	–	–
O=C(CCc1ccccc1)N/N=C/c1cc(Br)ccc1O	–	–	–	·	–	–
Cc1ccc(C(=O)N/N=C\c2ccc(-c3ccc([N+](=O)[O-])cc3)o2)cn1	–	–	–	–	–	–
Cc1ccc(S(=O)(=O)N(C)C[C@@H]2Oc3ccc(NS(=O)(=O)c4ccccc4)cc3CC(=O)N([C@@H](C)CO)C[C@@H]2C)cc1	·	·	·	–	·	·
Cc1nc(NC(=O)c2ccccc2)sc1-c1csc(Nc2ccc(C(=O)O)cc2)n1	–	–	–	–	–	–
Cc1ccc(NC(=S)N/N=C/c2ccc(Cl)c([N+](=O)[O-])c2)cc1	–	22	–	·	–	–
CCCCOC(=O)c1ccc(-c2ccc(/C=N/NC(=S)NCC)o2)cc1	–	–	–	46	·	–
COc1cccc(C#Cc2cnc3c(c2)C(=O)N([C@@H](C)CO)C[C@H](C)[C@H](CN(C)C(C)=O)O3)c1	·	·	·	–	·	·
COc1cc([N+](=O)[O-])cc(/C=N/NC(=O)c2ccc(C)nc2)c1O	–	–	–	·	–	–
N/C(=N\OC(=O)c1ccc(Cl)cc1Cl)c1cccnc1	–	–	–	–	–	54
